For five compounds, composite z-score and z-score results are on record in PubChem BioAssay.

In assay [1] the test system is Wnt5a (protein binding on small-molecule microarray). Description: Wnt5a binders on small-molecule microarray, primary screen, biophysical, 635/667 nm fluorescence (AID 1142).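 Note: fluorescence read at 667 nm with signal to noise per printed feature.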 The settings on record: 635 nm fluorescence, higher = more signal.
The nature of assay [2]: cell viability in Huh7 cells, primary screen, cytotoxicity control for HCV replication inhibitor project, CellTiter-Glo luminescence, basal, 48 h (AID 1143).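 Note: Huh7 hepatoma cells carrying a hepatitis C replication reporter with no stimulus; test concentration not given here.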 The settings on record: Huh7 HCV replicon, higher = more signal, called active from +8 up or from −8 down. On the technique in general: Cellular ATP, detected with luciferase, serves as a proxy for viable cell number.
Assay [3] can be described thus: CREB reporter modulators without forskolin, primary screen, cell-based, PC12, CRE-LacZ reporter, unstimulated (AID 1145). Particulars: no forskolin, luminescence, 4.5 h, higher = more signal, called active from +8 up or from −8 down.
Assay [4] can be described thus: CREB reporter modulators under forskolin, primary screen, cell-based, PC12, CRE-LacZ reporter, forskolin-stimulated (AID 1146).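 Note: PC12 cells with 6xCRE LacZ reporter stimulated by forskolin 10 µM; beta-galactosidase reporter signal reflecting CREB driven transcription.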 Particulars: luminescence, 4.5 h, higher = more signal, called active from +8 up or from −8 down.
Assay [5] deals with Streptavidin (Streptomyces avidinii) (UniProt P22629). Description: streptavidin binders on small-molecule microarray, primary screen, artefact control for SMM compound annotation, biophysical, 635/667 nm fluorescence (AID 1147).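 Note: signal reflects streptavidin binding to arrayed compounds as a control protein.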 The settings on record: streptavidin binding, higher = more signal.
Sequence of Streptavidin (Streptomyces avidinii) (P22629 whole entry, looked up): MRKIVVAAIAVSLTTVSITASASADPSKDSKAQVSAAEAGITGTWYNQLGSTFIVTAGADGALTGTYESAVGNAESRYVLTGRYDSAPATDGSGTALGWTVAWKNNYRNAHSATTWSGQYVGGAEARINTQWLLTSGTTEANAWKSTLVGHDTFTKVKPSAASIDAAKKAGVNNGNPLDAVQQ
Assay [6] can be described thus: small-molecule binders of probe aInhba, primary screen, biochemical, small-molecule microarray, 635/667 nm fluorescence (AID 1148).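 Note: score merges 667nm spot fluorescence with signal-to-noise for antibody binding to printed compounds.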 The settings on record: higher = more signal.
Assay [7] has as its target Torsin-1A (Homo sapiens) (UniProt O14656). The assay can be described thus: torsin A binders from cell lysate, primary screen, small-molecule microarray, wild-type, 635/667 nm (AID 1149). The settings on record: COS7 hTOR1A-WT lysate, 635 nm fluorescence, higher = more signal.
The target is the same in assay [8]. Description: small-molecule binders of mutant TOR1A in lysate, primary screen, cell lysate, small-molecule microarray, COS7 lysate, 635/667 nm fluorescence (AID 1150).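 Note: score pools 667 nm emission and signal to noise measuring lysate protein binding.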 Particulars: COS7 hTOR1A mutant lysate, 635 nm fluorescence, higher = more signal.
For assay [9], the system named is Sonic hedgehog protein (Shh). The assay can be described thus: small-molecule binders of Shh protein, primary screen, biochemical, small-molecule microarray, 635/667 nm fluorescence (AID 1151).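 Note: Shh protein binding to compounds spotted on small-molecule microarray slides; score combines spot fluorescence intensity with signal-to-noise across triplicate slides.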 Particulars: small-molecule microarray binding, 635 nm fluorescence; higher = more signal.
A short description of assay [10]: E. coli DRC41 culture turbidity changes, primary screen, E. coli filamentation inducer project, strain DRC41, OD650, 48 h (AID 1152).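 Note: E. coli MC1000 strain DRC41 lacking acrAB efflux pump and sulA.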 The settings on record: E. coli DRC41 (acrAB sulA), higher = more signal, called active from +8 up or from −8 down.
Assay [11] in a line: small-molecule binders of probe aLefty1, primary screen, biochemical, small-molecule microarray, 635/667 nm fluorescence (AID 1153).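 Note: score merges spot fluorescence with signal-to-noise ratio from the scanned slide images.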 Particulars: higher = more signal.
A short description of assay [12]: PSAC antagonists in infected red cells, primary screen, cell-based, P. falciparum Indochina, OD700, 1 h (AID 1154). The settings on record: P. falciparum Indochina infected RBC osmotic lysis, higher = more signal, called active from +8 up or from −8 down.
Assay [13] is described as follows: PSAC antagonists in infected red cells, primary screen, cell-based, P. falciparum Indochina, OD700, 2 h (AID 1155).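 Note: lysis reports solute entry through the parasite surface anion channel PSAC; channel blockers reduce lysis of infected cells.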 Particulars: P. falciparum Indochina infected erythrocytes, osmotic lysis OD700; higher = more signal, called active from +8 up or from −8 down.
The nature of assay [14]: osmotic lysis modulators in infected erythrocytes, primary screen, PSAC antagonist project, cell-based, P. falciparum Indochina, OD700, 3 h (AID 1156). The settings on record: higher = more signal, called active from +8 up or from −8 down.
Assay [15] in a line: PSAC antagonists in infected red cells, primary screen, cell-based, P. falciparum Indochina, OD700, 18 h (AID 1157). The settings on record: P. falciparum Indochina infected erythrocytes, osmotic lysis OD700, 18 h; higher = more signal, called active from +8 up or from −8 down.
The nature of assay [16]: modulators of S6 phosphorylation in cells, primary screen, cell-based, A549, cytoblot, luminescence, serum-stimulated (AID 1158).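 Note: serum-stimulated A549 lung adenocarcinoma cells; signal is phosphorylated S6 detected by cytoblot immunostaining with HRP secondary.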 Particulars: A549 phospho-S6 cytoblot, 5 h, higher = more signal.
For assay [17], the target named is NADPH oxidase 2 (Homo sapiens) (UniProt P04839). The assay can be described thus: NOX2-dependent H2O2 signal modulators, primary screen, NOX inhibitor project, cell-based, HEK293-NOX2, PMA-stimulated, Amplex Red fluorescence (AID 1159). Note: test concentration not given here. The settings on record: 45 min, higher = more signal, called active from +8 up or from −8 down.
Sequence of NADPH oxidase 2 (Homo sapiens) (P04839 whole entry, looked up): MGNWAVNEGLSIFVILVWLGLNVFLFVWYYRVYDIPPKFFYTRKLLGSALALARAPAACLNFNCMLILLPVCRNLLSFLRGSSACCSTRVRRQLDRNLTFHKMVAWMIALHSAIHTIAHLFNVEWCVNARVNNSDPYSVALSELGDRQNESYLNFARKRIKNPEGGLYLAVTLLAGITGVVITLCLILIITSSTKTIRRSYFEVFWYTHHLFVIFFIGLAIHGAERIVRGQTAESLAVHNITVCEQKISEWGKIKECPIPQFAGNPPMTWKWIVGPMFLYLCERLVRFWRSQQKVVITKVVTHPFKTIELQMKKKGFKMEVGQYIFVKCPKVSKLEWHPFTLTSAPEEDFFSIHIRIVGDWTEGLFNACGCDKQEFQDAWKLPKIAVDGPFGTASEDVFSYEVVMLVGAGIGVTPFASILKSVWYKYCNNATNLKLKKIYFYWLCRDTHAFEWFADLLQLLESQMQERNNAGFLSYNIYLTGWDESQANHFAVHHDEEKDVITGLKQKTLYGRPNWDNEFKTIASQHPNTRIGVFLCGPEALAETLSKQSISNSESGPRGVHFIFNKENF
Assay [18] has as its target NADPH oxidase 4 (Homo sapiens) (UniProt Q9NPH5). Description: NOX4-dependent H2O2 signal modulators, primary screen, NOX inhibitor project, cell-based, HEK293-NOX4, tetracycline-induced, Amplex Red fluorescence (AID 1160). Particulars: 45 min, higher = more signal, called active from +8 up or from −8 down.
For assay [19], the target named is NADPH oxidase 5 (Homo sapiens) (UniProt Q96PH1). Description: NOX5-dependent H2O2 signal modulators, primary screen, NOX inhibitor project, cell-based, HEK293-NOX5, Amplex Red fluorescence (AID 1161). Particulars: HEK293-NOX5, ionomycin, 45 min, higher = more signal.
Sequence of NADPH oxidase 5 (Homo sapiens) (Q96PH1 whole entry, looked up): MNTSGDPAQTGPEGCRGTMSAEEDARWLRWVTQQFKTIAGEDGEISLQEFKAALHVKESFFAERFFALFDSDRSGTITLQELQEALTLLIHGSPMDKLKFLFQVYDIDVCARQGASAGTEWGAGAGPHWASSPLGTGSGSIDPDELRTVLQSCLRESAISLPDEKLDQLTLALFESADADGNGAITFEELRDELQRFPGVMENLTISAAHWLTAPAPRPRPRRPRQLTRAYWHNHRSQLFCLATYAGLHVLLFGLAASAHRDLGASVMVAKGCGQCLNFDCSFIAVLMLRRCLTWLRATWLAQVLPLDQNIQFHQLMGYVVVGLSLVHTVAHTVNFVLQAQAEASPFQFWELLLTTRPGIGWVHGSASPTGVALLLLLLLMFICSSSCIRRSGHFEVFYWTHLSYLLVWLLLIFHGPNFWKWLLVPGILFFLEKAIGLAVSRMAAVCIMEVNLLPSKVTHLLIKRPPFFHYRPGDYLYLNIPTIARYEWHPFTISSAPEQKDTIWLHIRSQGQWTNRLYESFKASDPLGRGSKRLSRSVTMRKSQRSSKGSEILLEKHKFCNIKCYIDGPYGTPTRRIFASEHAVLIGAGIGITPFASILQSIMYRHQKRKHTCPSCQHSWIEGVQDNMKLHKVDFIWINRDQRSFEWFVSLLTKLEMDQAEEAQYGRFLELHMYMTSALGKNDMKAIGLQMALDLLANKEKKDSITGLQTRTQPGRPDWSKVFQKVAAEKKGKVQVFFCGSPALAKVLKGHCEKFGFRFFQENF
Assay [20] is described as follows: A549 cell viability effects, profiling panel, calcein-AM fluorescence, 48 h, basal (AID 1162). Note: test concentration not given here. The settings on record: higher = more signal.

Activity calls are given as the source filed them.

Sequence of Torsin-1A (Homo sapiens) (O14656 whole entry, looked up): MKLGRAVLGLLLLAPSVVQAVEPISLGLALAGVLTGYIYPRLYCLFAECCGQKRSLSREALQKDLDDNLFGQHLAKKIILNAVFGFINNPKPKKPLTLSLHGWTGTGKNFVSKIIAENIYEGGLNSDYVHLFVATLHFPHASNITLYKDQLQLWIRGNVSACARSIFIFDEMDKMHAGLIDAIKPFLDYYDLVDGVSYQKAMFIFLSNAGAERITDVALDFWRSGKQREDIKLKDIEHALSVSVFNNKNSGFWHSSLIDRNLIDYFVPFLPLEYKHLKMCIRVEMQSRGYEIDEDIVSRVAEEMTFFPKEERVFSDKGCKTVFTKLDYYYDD
Sequence of NADPH oxidase 4 (Homo sapiens) (Q9NPH5 whole entry, looked up): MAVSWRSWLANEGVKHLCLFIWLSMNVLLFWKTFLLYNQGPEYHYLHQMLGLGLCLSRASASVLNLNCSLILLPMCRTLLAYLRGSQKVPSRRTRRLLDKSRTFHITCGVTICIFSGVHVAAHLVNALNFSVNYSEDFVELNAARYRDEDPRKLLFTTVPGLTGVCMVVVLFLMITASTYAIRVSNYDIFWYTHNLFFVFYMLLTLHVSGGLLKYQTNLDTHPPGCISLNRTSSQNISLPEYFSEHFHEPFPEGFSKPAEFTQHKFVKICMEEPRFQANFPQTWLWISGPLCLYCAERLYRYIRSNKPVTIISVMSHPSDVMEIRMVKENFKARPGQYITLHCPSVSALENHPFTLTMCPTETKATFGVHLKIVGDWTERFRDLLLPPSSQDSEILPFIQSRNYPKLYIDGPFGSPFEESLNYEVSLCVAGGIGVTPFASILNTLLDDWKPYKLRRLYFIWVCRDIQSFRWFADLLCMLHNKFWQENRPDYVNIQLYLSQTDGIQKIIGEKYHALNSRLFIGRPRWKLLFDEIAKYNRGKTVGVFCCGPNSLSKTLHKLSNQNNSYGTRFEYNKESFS

As for `CC(C)(C)OC(=O)CC[C@@]1(C(=O)N2CCOCC2)N=C(c2ccc(OCCCO)cc2)O[C@@H]1c1ccccc1`, the composite z-score was 0.674 in [1]; 0.3 in assay [5]; 0.182 in assay [6]; 1.38 with Torsin-1A (Homo sapiens) [7]; 1.46 in the assay with Torsin-1A (Homo sapiens) [8]; -0.0953 in [9]. The compound further displayed a composite z-score in assay [11] of 0.951. Also, the z-score in assay [2] is -1.77 (inactive); in assay [3] it was 1.56 (inactive); in assay [4], -0.257 (inactive); in [10] it was 1.79 (inactive); in assay [12], 20.8 (active); in [13], 3.95 (inactive). The z-score was 0.794 (inactive) in assay [14]; -0.73 (inactive) in [15]; 1.12 in [16]; -0.261 (inactive) in [17]; -0.961 (inactive) in assay [18]; -0.0438 in assay [19]. Moreover, in [20], the z-score was 0.343.

As to `CCCCC(=C=CC[C@H](O)c1cccc(OCCO)c1)CCO`, the composite z-score in [1] is -0.0668; in assay [5] it was -0.209; in [6], 0.0355; in the assay with Torsin-1A (Homo sapiens) [7], 1.13; in the assay with Torsin-1A (Homo sapiens) [8], 0.983; in assay [9] it was 0.242. In [11], this compound yielded a composite z-score of 0.37. In addition, the z-score in [2] is -0.081 (inactive); in [3] it was 4.86 (inactive); in assay [4] it was -0.679 (inactive); in [10] it was 0.892 (inactive); in assay [12] it was 11.4 (active); in [13], 1.91 (inactive). In addition, the z-score is 1.2 (inactive) in assay [14]; 0.774 (inactive) in assay [15]; -0.679 in assay [16]; 1.06 (inactive) in assay [17]; 0.362 (inactive) in assay [18]; -1.64 in [19]. In addition, the z-score in assay [20] is 1.13.

As for `C=C(COC)C(=O)CC[C@H](OC(=O)c1cccnc1)c1cccc(OCCO)c1`, the composite z-score in assay [1] is 1; in assay [5], -0.347; in assay [6], 0.345; with Torsin-1A (Homo sapiens) [7], 2.35; with Torsin-1A (Homo sapiens) [8] it was 0.0556; in assay [9], 2.06. In assay [11], this compound returned a composite z-score of 0.75. In addition, the z-score in assay [2] is -0.365 (inactive); in assay [3], 6.86 (inactive); in assay [4], 0.309 (inactive); in [10] it was 1.05 (inactive); in [12], 10.4 (active); in assay [13], 1.47 (inactive). Further, the z-score is 0.934 (inactive) in [14]; 0.577 (inactive) in assay [15]; -0.597 in [16]; 0.936 (inactive) in assay [17]; 0.743 (inactive) in assay [18]; -1.3 in [19]. Besides, the z-score in assay [20] is 0.18.

Consider `C=C(C(=O)CC[C@@H](OC(C)=O)c1ccccc1OCCO)C(C)C`, for which the composite z-score in [1] is 0.235; in assay [5], -0.965; in assay [6] it was -0.0791; with Torsin-1A (Homo sapiens) [7], 0.964; with Torsin-1A (Homo sapiens) [8], -0.353; in assay [9] it was 1.09. Further, the composite z-score in assay [11] was -0.29. The z-score in assay [2] is -4.89 (inactive); in assay [3], 3.88 (inactive); in assay [4], -1.21 (inactive); in [10], 1.19 (inactive); in assay [12], 0.425 (inactive); in assay [13] it was 0.279 (inactive). Also, the z-score is -1.49 (inactive) in assay [14]; 0.479 (inactive) in [15]; -0.258 in [16]; 1.24 (inactive) in [17]; -0.759 (inactive) in assay [18]; -2.43 in [19]. For the same compound, the z-score in [20] was -0.646.

On to `CN1C=C(C(=O)OCCS(C)(=O)=O)C(C(=O)OCCS(C)(=O)=O)=CC(CCCO)=CC1c1cccs1` (stereo not given), for which the composite z-score is 0.131 in assay [1]; -0.0015 in [5]; -0.299 in assay [6]; 0.408 in the assay with Torsin-1A (Homo sapiens) [7]; 0.0286 in the assay with Torsin-1A (Homo sapiens) [8]; 1.05 in assay [9]. Also, the composite z-score in assay [11] was -0.0011. Further, the z-score in [2] was -0.894 (inactive); in assay [3], 5.95 (inactive); in assay [4] it was -1.56 (inactive); in assay [10], 0.302 (inactive); in assay [12], 1.91 (inactive); in [13], -1.53 (inactive). Also, the z-score in assay [14] is -0.727 (inactive); in [15], -1.71 (inactive); in assay [16] it was -0.496; in assay [17], 0.92 (inactive); in [18], 0.858 (inactive); in assay [19], 0.0246. The z-score in assay [20] was 2.6.
